The target in assay [1] is Tyrosine-protein kinase SYK (Homo sapiens) (UniProt P43405). Particulars: at 10 µM.
Assay [2] deals with T1, Mitogen-activated protein kinase kinase kinase 7 (Homo sapiens) (UniProt O43318).
T1 sequence (whole entry): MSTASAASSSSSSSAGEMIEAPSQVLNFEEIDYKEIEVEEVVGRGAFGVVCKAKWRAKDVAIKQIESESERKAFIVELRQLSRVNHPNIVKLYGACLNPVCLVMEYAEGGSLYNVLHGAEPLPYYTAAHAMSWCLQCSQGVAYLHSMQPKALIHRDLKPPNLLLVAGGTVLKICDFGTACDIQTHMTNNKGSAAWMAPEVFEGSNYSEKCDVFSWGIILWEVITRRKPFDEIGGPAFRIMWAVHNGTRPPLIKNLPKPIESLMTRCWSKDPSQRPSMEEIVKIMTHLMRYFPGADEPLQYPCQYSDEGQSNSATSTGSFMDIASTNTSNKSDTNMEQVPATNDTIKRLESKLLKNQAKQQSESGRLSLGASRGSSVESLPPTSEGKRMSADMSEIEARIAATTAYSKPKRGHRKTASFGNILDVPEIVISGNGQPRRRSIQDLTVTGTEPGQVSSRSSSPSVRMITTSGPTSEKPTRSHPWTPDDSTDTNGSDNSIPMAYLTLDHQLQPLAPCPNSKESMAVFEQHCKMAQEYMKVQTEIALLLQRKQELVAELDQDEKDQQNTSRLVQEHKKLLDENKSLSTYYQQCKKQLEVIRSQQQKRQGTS
Particulars: at 1 µM.

For assay [3], the target named is T1, Mitogen-activated protein kinase kinase kinase 7 (Homo sapiens). Particulars: at 10 µM.
In assay [4] the target is T2, Serine/threonine-protein kinase TAO1 (Homo sapiens) (UniProt Q7L7X3).
T2 sequence (whole entry): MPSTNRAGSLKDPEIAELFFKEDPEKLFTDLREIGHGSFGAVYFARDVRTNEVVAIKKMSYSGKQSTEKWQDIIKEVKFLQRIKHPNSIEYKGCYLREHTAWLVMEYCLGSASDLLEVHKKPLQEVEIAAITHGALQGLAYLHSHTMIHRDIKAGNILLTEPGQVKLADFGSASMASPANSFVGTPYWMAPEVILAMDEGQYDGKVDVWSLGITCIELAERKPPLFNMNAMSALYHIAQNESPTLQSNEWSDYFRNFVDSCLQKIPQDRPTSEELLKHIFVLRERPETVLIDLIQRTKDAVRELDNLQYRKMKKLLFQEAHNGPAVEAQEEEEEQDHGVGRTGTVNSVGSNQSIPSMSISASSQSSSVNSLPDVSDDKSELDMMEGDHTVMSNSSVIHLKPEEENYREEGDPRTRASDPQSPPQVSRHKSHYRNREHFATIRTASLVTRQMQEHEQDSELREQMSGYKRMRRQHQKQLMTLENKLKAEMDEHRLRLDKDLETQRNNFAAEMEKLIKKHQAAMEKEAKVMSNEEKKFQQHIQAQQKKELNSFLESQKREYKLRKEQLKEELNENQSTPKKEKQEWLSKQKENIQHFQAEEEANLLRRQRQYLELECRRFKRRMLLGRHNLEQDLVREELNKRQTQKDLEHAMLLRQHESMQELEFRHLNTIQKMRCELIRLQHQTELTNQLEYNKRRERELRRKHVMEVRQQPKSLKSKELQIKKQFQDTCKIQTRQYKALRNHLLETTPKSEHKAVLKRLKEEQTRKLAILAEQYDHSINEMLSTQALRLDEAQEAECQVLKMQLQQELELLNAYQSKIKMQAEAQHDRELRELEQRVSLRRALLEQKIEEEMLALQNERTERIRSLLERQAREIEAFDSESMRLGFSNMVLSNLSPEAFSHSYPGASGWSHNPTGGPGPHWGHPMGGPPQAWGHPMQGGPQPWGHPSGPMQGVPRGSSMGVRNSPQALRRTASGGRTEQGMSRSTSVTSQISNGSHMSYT
Particulars: at 1 µM.

Assay [5] addresses T2, Serine/threonine-protein kinase TAO1 (Homo sapiens). To be noted: at 10 µM.
In assay [6] the target is T3, Serine/threonine-protein kinase TAO2 (Homo sapiens) (UniProt Q9UL54).
T3 sequence (whole entry): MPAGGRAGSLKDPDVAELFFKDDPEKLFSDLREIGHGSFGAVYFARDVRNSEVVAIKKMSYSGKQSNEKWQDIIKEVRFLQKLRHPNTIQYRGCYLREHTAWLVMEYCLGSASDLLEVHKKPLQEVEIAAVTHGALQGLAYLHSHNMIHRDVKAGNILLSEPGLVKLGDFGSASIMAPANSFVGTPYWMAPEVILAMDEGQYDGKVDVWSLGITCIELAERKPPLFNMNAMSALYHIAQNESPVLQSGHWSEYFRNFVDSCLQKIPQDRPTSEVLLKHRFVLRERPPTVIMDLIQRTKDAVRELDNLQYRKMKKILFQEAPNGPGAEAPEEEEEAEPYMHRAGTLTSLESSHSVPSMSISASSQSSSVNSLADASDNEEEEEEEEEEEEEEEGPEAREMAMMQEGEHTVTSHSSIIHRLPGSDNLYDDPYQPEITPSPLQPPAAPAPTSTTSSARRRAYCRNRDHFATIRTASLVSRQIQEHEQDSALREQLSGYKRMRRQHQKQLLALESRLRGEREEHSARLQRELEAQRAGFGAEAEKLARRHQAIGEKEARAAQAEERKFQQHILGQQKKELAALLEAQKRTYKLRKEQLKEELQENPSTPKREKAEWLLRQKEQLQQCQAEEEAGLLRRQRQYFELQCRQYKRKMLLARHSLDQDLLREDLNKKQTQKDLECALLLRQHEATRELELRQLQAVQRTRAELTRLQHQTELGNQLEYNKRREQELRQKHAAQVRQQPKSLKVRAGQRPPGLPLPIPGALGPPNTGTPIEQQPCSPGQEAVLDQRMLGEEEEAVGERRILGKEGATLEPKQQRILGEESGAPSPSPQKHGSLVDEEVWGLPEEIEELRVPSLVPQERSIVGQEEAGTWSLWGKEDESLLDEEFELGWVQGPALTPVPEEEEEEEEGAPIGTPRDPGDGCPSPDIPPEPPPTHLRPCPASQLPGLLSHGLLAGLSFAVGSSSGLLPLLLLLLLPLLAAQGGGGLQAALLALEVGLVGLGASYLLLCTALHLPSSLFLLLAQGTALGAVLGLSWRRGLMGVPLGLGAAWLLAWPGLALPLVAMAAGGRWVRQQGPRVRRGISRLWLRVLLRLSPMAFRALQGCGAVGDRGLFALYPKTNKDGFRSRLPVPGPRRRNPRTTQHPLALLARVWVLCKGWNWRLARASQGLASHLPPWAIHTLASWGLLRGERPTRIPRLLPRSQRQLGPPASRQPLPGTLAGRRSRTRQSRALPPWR
To be noted: at 1 µM.

Assay [7] concerns the target T3, Serine/threonine-protein kinase TAO2 (Homo sapiens). Particulars: at 10 µM.
In assay [8] the target is T4, Serine/threonine-protein kinase TAO3 (Homo sapiens) (UniProt Q9H2K8).
T4 sequence (whole entry): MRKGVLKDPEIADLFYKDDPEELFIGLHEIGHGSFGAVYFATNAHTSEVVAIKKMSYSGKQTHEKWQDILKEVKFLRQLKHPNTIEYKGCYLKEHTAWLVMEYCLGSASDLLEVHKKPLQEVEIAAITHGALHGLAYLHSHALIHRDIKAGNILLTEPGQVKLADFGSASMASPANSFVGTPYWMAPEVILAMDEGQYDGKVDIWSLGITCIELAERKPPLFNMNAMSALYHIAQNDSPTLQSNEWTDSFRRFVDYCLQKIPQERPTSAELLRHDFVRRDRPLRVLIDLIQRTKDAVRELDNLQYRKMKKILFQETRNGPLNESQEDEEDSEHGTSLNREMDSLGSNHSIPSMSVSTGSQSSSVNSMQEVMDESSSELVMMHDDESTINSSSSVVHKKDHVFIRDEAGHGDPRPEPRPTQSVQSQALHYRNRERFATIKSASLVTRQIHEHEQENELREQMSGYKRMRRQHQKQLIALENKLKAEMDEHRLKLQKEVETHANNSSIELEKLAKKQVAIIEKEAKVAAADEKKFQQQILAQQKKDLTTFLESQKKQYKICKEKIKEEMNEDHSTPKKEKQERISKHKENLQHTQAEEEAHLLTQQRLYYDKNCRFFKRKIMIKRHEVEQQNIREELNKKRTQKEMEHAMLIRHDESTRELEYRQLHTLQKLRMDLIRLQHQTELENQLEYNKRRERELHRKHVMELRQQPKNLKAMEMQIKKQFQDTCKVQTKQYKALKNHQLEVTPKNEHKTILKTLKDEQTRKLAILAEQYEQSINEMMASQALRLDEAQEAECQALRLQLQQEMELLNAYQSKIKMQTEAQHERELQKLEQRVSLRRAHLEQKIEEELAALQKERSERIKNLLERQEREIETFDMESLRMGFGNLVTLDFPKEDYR
Particulars: at 1 µM.

Assay [9] has as its target T4, Serine/threonine-protein kinase TAO3 (Homo sapiens). To be noted: at 10 µM.
Assay [10] has as its target T5, Serine/threonine-protein kinase TBK1 (Homo sapiens) (UniProt Q9UHD2).
T5 sequence (whole entry): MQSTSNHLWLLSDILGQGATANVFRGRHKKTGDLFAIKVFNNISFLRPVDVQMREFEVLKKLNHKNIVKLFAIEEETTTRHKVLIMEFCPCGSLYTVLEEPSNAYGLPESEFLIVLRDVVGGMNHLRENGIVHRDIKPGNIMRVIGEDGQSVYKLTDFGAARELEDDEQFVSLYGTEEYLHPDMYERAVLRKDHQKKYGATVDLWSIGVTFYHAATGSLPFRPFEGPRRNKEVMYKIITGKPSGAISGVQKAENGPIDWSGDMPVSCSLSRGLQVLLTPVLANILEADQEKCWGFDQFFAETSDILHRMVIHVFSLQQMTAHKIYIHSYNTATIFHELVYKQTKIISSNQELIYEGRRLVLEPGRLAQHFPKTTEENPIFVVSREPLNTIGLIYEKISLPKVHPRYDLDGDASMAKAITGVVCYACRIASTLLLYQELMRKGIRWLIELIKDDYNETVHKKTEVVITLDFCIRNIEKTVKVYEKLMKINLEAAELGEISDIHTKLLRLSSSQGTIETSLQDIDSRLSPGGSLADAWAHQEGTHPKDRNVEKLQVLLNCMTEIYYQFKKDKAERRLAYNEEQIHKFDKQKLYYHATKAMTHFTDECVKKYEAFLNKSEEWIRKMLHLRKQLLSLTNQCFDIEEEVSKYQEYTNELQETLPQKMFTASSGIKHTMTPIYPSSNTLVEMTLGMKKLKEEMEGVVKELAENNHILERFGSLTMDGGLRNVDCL
To be noted: at 1 µM.

The target in assay [11] is T5, Serine/threonine-protein kinase TBK1 (Homo sapiens). Particulars: at 10 µM.
Assay [12] concerns the target T6, TGF-beta receptor type-1 (Homo sapiens) (UniProt P36897).
T6 sequence (whole entry): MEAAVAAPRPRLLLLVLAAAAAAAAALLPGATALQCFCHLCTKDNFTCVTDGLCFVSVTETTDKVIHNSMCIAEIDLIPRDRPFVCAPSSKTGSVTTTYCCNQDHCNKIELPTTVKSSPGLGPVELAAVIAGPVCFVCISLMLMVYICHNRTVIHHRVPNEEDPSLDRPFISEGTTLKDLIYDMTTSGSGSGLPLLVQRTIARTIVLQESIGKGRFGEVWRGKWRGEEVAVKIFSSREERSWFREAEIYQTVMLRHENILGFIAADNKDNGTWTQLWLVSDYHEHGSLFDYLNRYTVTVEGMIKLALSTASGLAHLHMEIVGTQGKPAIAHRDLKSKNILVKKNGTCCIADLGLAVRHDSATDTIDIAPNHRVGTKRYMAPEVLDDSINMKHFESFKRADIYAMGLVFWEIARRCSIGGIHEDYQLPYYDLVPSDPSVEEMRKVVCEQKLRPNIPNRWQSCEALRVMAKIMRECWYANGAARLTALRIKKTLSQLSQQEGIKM
To be noted: at 1 µM.

The target of assay [13] is T6, TGF-beta receptor type-1 (Homo sapiens). Particulars: at 10 µM.
Assay [14] has as its target Insulin-like growth factor 1 receptor (Homo sapiens) (UniProt P08069). To be noted: at 1 µM.
For assay [15] the target is unchanged. Particulars: at 10 µM.
For assay [16], the target named is Insulin receptor (Homo sapiens) (UniProt P06213). Particulars: at 1 µM.
Chain of Insulin receptor (Homo sapiens) (P06213 28-758 limits assumed): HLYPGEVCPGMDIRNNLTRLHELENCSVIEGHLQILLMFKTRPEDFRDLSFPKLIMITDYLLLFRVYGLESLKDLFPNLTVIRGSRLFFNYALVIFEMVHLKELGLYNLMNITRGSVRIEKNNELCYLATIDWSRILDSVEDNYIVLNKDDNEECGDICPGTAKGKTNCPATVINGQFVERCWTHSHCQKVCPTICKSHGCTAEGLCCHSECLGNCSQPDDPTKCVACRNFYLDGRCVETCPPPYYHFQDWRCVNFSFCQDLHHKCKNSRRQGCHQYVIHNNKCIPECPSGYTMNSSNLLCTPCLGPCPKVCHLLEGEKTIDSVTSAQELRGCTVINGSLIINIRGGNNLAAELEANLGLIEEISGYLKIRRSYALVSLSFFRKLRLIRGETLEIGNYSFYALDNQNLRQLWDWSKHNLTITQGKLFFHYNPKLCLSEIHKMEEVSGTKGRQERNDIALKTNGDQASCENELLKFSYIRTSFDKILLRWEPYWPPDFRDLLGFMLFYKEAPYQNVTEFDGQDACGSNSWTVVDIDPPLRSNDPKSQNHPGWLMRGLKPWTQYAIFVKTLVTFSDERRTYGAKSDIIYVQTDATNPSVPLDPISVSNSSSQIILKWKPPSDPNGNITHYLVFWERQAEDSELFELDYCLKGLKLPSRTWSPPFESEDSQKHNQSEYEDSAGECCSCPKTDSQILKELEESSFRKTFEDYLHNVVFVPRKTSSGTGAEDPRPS
Chain of Insulin receptor (Homo sapiens) (P06213 763-1382 limits assumed): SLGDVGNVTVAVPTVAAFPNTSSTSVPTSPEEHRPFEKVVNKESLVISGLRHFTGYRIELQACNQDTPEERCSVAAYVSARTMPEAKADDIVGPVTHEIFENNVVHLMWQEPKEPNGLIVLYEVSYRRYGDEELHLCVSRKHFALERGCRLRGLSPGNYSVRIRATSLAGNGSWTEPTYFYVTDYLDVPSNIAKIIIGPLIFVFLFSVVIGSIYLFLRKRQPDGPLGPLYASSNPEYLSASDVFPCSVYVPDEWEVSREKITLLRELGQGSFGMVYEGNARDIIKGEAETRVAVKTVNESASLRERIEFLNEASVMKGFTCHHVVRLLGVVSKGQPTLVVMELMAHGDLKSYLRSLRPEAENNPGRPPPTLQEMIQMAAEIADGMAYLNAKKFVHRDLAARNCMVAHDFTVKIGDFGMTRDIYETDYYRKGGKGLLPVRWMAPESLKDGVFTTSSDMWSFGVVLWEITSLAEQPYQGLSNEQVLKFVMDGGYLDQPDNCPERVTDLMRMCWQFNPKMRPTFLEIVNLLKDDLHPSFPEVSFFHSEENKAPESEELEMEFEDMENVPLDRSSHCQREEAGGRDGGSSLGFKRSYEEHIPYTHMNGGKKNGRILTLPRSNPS

Chain of Insulin-like growth factor 1 receptor (Homo sapiens) (P08069 31-736 limits assumed): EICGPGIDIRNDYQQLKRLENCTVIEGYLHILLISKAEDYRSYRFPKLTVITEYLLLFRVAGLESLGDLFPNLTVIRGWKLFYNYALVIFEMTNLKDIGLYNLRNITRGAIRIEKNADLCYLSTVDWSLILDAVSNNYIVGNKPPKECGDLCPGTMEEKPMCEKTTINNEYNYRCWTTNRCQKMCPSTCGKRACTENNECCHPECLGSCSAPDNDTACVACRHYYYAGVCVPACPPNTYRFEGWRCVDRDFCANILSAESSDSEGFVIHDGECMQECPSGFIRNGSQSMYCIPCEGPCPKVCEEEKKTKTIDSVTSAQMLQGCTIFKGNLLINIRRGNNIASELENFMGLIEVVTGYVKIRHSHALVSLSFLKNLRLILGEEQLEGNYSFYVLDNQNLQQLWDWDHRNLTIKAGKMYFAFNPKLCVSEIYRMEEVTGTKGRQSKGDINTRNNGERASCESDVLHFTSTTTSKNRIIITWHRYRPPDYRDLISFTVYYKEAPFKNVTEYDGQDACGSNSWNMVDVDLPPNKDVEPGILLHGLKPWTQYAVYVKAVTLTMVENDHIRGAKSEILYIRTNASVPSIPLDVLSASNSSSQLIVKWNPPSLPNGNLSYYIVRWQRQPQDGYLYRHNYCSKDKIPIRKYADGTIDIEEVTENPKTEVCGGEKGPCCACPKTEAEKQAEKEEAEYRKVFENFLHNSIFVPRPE
Chain of Insulin-like growth factor 1 receptor (Homo sapiens) (P08069 741-1367 limits assumed): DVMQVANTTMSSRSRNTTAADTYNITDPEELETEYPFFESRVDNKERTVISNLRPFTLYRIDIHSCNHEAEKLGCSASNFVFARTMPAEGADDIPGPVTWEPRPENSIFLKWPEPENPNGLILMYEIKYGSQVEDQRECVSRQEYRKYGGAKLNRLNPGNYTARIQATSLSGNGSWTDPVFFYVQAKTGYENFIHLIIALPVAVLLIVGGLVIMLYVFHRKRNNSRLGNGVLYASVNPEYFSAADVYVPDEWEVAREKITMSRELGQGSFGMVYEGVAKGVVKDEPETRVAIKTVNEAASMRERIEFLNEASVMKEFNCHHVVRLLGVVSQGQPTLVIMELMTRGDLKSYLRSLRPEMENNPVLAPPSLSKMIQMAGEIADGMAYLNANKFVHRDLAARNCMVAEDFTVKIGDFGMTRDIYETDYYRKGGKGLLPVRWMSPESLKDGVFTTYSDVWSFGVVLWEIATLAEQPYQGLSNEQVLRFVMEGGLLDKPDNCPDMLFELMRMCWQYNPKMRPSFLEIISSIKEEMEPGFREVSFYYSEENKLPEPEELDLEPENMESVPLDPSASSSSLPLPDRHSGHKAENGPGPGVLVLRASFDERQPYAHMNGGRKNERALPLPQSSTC

With `COc1cc2nccc(Oc3ccc(NC(=S)NC(=O)c4ccccc4C)cc3)c2cc1OC`, the residual activity in assay [1] stood at 65%; in [2] it was 87%; in assay [3], 87%; in assay [4] it was 91%; in assay [5] it was 71%; in assay [6] it was 89%. The residual activity is 75% in assay [7]; 78% in assay [8]; 67% in [9]; 57% in [10]; 48% in assay [11]; 78% in assay [12]. For the same compound, the residual activity was found to be 77% in assay [13], 87% in assay [14], 73% in [15] and 92% in [16].

For the origin of these results see ChEMBL document CHEMBL2218924, “A broad activity screen in support of a chemogenomic map for kinase signalling research and drug discovery” (Biochem J, 2013).
